Assay outcomes from PubChem BioAssay.
DAX1 inh-1 – inhibitors of human orphan nuclear receptor DAX1 (NR0B1) | inhibition, % at 6.75 µM | HEK293 Gal4-DAX1 luciferase reporter, luminescence | 0.99% of 340,000 active | P51843 | AID 504766;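 active = inhibition above the mean over all tested compounds plus 3 SD, cut at about 4.2% in these data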;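 also: 0% = DAX1-transfected cells with DMSO and 100% = empty-vector control cells with DMSO; inhibition shows as a rise in luminescence from relieved DAX1 repression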
hgDAF-12 ag – agonists of H. glycines DAF-12 nuclear receptor | HEK293 GAL4-hgDAF12 UAS-luciferase reporter, agonist luminescence; normalized to butyrate control | activation, % at 6.8 µM | 1.8% of 370,000 active | AID 687014;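 active = activation above a cutoff set at the mean of all screened compounds plus 3 SD, cut at about 10% in these data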;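 also: 0% = DMSO wells and 100% = sodium butyrate wells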
DAX1 inh-2 – DAX1 (NR0B1) inhibition, primary screen; HEK293T StAR-luciferase reporter, SF-1/DAX-1 repression relief; inhibition, % at 6.8 µM; 1.1% of 370,000 active; AID 652010;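 active = inhibition above the mean over all tested compounds plus 3 SD, cut at about 3.6% in these data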;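 also: 0% = DAX-1 cells with DMSO and 100% = cells lacking DAX-1 with DMSO; higher inhibition means more luminescence from relief of DAX-1 repression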
ssDAF-12 act – activates DAF-12 receptor from parasite S. stercoralis | activation, % at 6.8 µM | HEK293 ssDAF-12/GRIP1 lit1-tk-luc reporter, luminescence; % of 3 µM dafachronic acid response | 1% of 370,000 active;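 active = activation above the mean over all tested compounds plus 3 SD, cut at about 0.9% in these data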;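 also: 0% = DMSO-only wells and 100% = 3 µM delta7-dafachronic acid wells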
hcDAF-12 act – activators of H. contortus DAF-12 nuclear receptor; HEK293 hcDAF-12 lit1-tk-luc reporter, luminescence; 0% DMSO, 100% Δ7-dafachronic acid; activation, % at 6.8 µM; 1.4% of 370,000 active; AID 652067;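 active = activation above the mean of all tested compounds plus 3 SD, cut at about 5.5% in these data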;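 also: 100% = response to 3 µM Δ7-dafachronic acid high control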
DAX1 conf – confirmation of human DAX1 (NR0B1) inhibitors; shares compounds with DAX1 inh-2; inhibition, % at 6.8 µM; HEK293T StAR-promoter luciferase reporter, SF-1/DAX-1 repression; 87% of 2,400 active;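 active = inhibition above the average of every tested compound plus 3 SD, cut at about 3.8% in these data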;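 also: 0% = DAX-1 cells with DMSO and 100% = no DAX-1 control cells with DMSO; active compounds raise luminescence by relieving repression of the StAR reporter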
Target sequence (P51843 whole entry, looked up): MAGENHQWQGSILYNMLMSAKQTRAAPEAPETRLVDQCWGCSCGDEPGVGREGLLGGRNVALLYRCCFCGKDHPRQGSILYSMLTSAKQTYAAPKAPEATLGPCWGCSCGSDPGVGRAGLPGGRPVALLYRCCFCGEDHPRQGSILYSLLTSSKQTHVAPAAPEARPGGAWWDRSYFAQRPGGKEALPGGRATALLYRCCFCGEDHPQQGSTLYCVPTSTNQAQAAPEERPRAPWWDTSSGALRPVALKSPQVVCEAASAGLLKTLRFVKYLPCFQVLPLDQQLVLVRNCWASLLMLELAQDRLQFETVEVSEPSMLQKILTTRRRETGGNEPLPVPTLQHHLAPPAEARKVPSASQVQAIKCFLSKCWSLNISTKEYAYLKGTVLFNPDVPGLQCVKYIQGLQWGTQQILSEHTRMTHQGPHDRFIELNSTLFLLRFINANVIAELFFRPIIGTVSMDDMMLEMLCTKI
SF1 AF2mut Luc – counter-screen for DAX1 inhibitors: nonselective inhibitors with SF-1 AF2 mutant; 78% of 2,400 active; HEK293 StAR-luciferase, luminescence; shares compounds with DAX1 inh-2; inhibition, % at 6.8 µM; AID 652136;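 active = inhibition above the mean of all tested compounds plus 3 SD, cut at about 3% in these data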;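 also: 0% = DAX-1 transfected cells with DMSO and 100% = cells without DAX-1 with DMSO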
Starred values were filed as active, the others as inactive; . = no result shown. The list is not random: actives were taken first. Their share in the collection is about 4.1%.

SMILES | DAX1 inh-1 | hgDAF-12 ag | DAX1 inh-2 | ssDAF-12 act | hcDAF-12 act | DAX1 conf | SF1 AF2mut Luc
CC(=O)c1c(C)[nH]c(C(=O)Nc2ccccn2)c1C | 0 | 8 | 7.5* | 0 | 2 | 9.1* | 6.3*
O=C(O)c1ccc(N/N=C/c2ccc3nccnc3c2)cc1 | -8 | -14 | -2 | -4 | -6 | . | .
CCc1nnc(NS(=O)(=O)c2ccc(NC(=O)c3cccc(Br)c3)cc2)s1 | 0 | 0 | 4.5* | 0 | 2 | 1 | 0
COc1ccc(CN(CCN2CCOCC2)C(=O)c2cccc(F)c2)cc1OC | . | 0 | 0 | -1 | -3 | . | .
CC(C)(C)c1csc(NC(=O)C2=COCCO2)n1 | 2 | 12* | 6.6* | 0 | 1 | 8.2* | 5.3*
CCOC(=O)C(NC(=O)Nc1ccc(Cl)cn1)(Oc1ccc(F)cc1)C(F)(F)F (stereo unspecified) | 1 | 7 | 4.8* | 0 | 4 | 4.0* | 3.2*
Cc1ccc(C(=O)NC2CCc3ccccc3C2=O)cc1 (stereo unspecified) | 2 | 13* | 5.5* | -1 | 3 | 4.6* | 3.3*
C=CCN(C(=O)c1oc2c(Cl)cc(C)cc2c1C)C1CCS(=O)(=O)C1 (stereo unspecified) | 1 | 6 | 5.2* | 0 | 1 | 6.1* | 4.0*
CCC[C@H]1[C@@H](NC(=O)c2ccc(C)cc2)CC[C@@]23CCCN2C(=O)CCC[C@@H]13 | . | 1 | . | -2 | -4 | . | .
Cc1cccc(OC(C)CCN2CCC(C(O)(c3ccccc3)c3ccccc3)CC2)c1 (stereo unspecified) | . | -3 | 0 | -1 | 3 | . | .
Cc1cc(C=C2C(=O)c3ccccc3C2=O)c(C)n1C | -1 | 4 | 0 | 0 | 2 | . | .
O=C(Nc1nccs1)c1csc([C@H]2C[C@H](O)[C@@H](CO)O2)n1 | . | 10 | 4.9* | 1 | 4 | 5.9* | 3.0*
COc1cc(C)ccc1OCc1cc(C(=O)N2CCN(C3CCCCC3)CC2)no1 | 1 | 11* | 5.7* | 0 | 3 | 5.7* | 3.8*
Cc1ccc(OCc2cc(C(=O)N(CCO)Cc3cccs3)no2)cc1C | 3 | 7 | 5.1* | 0 | 5 | 6.1* | 3.7*
Cc1cc(N/C=C\c2nnnn2-c2ccccc2)no1 | 1 | 6 | -1 | 0 | 1 | . | .
CCOc1ccc(-n2c(SCC(=O)Nc3cccc4ccccc34)nnc2-c2ccco2)cc1 | . | -1 | -3 | -2 | -1 | . | .
CCCCCC1=CCC/C1=N\NC(=O)c1ccc2c(c1)OCO2 | 0 | 12* | 1 | -2 | 0 | . | .
C[C@@H]1ON(C)[C@H]2C[C@H]3c4cc(-c5cccc(Cl)c5)ccc4CCN3C[C@@H]12 | . | -1 | -1 | -1 | -1 | . | .
CCOC(=O)c1csc(NC(=O)C2=COCCO2)n1 | 3 | 7 | 7.0* | 0 | 2 | 9.0* | 7.1*
Cc1ccc(NC(=O)COc2ccc3c(c2)CCC3)nc1 | 3 | 11* | 5.1* | 0 | 0 | 8.4* | 3.5*
C=CCN1[C@H](C#N)[C@@H](c2ccc(C#Cc3ccccc3OC)cc2)[C@H]1CO | . | -3 | -1 | -2 | -5 | . | .
Cc1cc(NC(=O)CSc2nnc(-c3cccc(F)c3)n2N)no1 | 0 | -2 | 5.2* | -1 | -1 | 2 | 2
Cc1ccc(C)c(NC(=O)c2ccccn2)c1 | 0 | 5 | 1 | -1 | 1 | . | .
CCCCNC(=O)C[C@@H]1C[C@@]2(C(=O)OCC)CCCC=C2N(CCc2ccc(OC)c(OC)c2)C1=O | . | -2 | 5.2* | -2 | -1 | 1 | -1
O=C(O)C1C2CCC(O2)C1C(=O)Nc1ccc(F)cc1 (stereo unspecified) | -1 | 0 | 0 | -1 | 1 | . | .
SMILES | DAX1 inh-1 | hgDAF-12 ag | DAX1 inh-2 | ssDAF-12 act | hcDAF-12 act | DAX1 conf | SF1 AF2mut Luc
CCc1ccc(CCNC(=O)OC2CCC23CCC(c2ccccc2)CC3)cc1 (stereo unspecified) | . | 2 | -1 | 0 | -1 | . | .
O=C(NC(=S)Nc1ccc2nc[nH]c2c1)c1ccccc1 | 1 | 6 | 6.5* | 0 | 0 | 5.9* | 3.1*
COc1cc(/C=N/n2c(-c3cc(-c4ccccc4)n[nH]3)n[nH]c2=S)ccc1OCc1ccccc1 | . | 7 | 1 | 0 | 0 | . | .
COc1ccc(NC(=S)NC(=O)c2ccc(Br)o2)cc1 | 1 | 11* | 1 | 0 | 1 | . | .
CCc1ccc(OCC(=O)NC2CCCCC2)c(Br)c1 | 1 | 9 | 6.9* | 0 | 4 | 6.9* | 4.4*
Cc1ccc2nc(-c3ccc(Cl)cc3)c(Cc3ccccc3C(F)(F)F)n2c1 | . | 12* | 7.7* | -1 | 2 | 3.7* | 3.7*
C(=C\c1nccc2c1[nH]c1ccccc12)/c1ccccc1 | 2 | 7 | 1 | -1 | 5 | . | .
NC(=O)C1CCCN(C(=O)c2ccc(-c3cccc(Cl)c3Cl)o2)C1 (stereo unspecified) | 0 | 10 | 5.6* | 0 | 3 | 9.2* | 4.8*
CCOc1ccc(C(=O)Nc2nnc(SCC(=O)NCC3CCCO3)s2)cc1 (stereo unspecified) | -3 | 7 | 5.4* | 0 | 6.1* | 4.2* | 2
COC(=O)c1cc2c(c3c4cc(OC)ccc4n(S(=O)(=O)c4cccc(C)c4)c13)C(=O)N(Cc1ccccc1OC)C2 | . | -1 | 0 | -1 | -1 | . | .
CCCN1CCN(C(=O)c2cc3c(s2)-c2ccccc2OC3)CC1 | 1 | 5 | 5.4* | 0 | 4 | 9.9* | 5.2*
Cc1ccc(OCc2cc(C(=O)N3CCN(c4ccccc4)CC3)no2)cc1C | 4 | 13* | 5.8* | 0 | 4 | 11* | 6.5*
O=C(O)c1cccc(NC(=S)NC(=O)c2ccc3ccccc3c2)c1 | -3 | 3 | 11* | -1 | -1 | 8.0* | 4.4*
Nc1nc2c(ncn2[C@@H]2O[C@H](C(=O)NC3CCCCC3)[C@@H](O)[C@H]2O)c(=O)[nH]1 | . | -2 | 0 | -1 | -1 | . | .
Cc1c(C(=O)N2CCN(C)CC2)oc2c1C(=O)CC(C)(C)C2 | -1 | -2 | 1 | -2 | -1 | . | .
COc1ccc(OC)c(CN2C(=O)c3ccnn3CC2(C)c2nnnn2C2CCCC2)c1 (stereo unspecified) | . | 0 | 1 | 0 | -1 | . | .
Cc1nc2ccc(NC(=O)Cc3ccccc3F)cc2s1 | 2 | 9 | 5.3* | 0 | 4 | 11* | 6.9*
COc1ccc(-c2cc3ccc(OCC(C)=O)cc3oc2=O)cc1 | 3 | 11* | 9.8* | 0 | 5.8* | 6.5* | 4.5*
CN(C)S(=O)(=O)c1cccc(C(=O)N/N=C\c2ccccc2[N+](=O)[O-])c1 | . | 11* | 6.9* | 1 | 3 | 12* | 9.7*
O=C(CNC(=O)c1ccc2c(c1)OCO2)Nc1ncccc1O | 1 | 7 | 5.3* | 0 | 2 | 6.1* | 3.7*
Cc1cc(C(=O)COC(=O)Cc2c(F)cccc2Cl)c(C)n1C | 2 | 10 | 5.0* | 0 | 5 | 5.8* | 3.2*
